Where “and” joins values, the source holds several entries; their conditions need not be identical. Equal values may be shown once. Results filed as inconclusive are left out. Entries that show only a call come without a potency. Calls of active or inactive are those of the source. Calls come from the whole dose curve.
Experiment: Primary qHTS to identify inhibitors of SARS-CoV-2 cell entry (AID 1645846); note: nearly all actives have a fitted effect of over 45% in size
Conditions: SARS-CoV-2 pseudovirus cell entry assay, luminescence; activity change, negative = inhibition: at 57.1 µM (top of the series) unless noted; series mostly up to 57.1 µM
From the text: Assay Provider: Wei Zheng, Ph.D.
National Center for Advancing Translational Sciences, National Institute of Health, Rockville, MD.
SARS-CoV-2 spike protein, within the viral envelope, mediates viral attachment and infection of host cells. The SARS-CoV-2 spike protein specifically binds to the host receptor ACE2 (Angiotensin-converting enzyme 2). This interaction promotes endocytosis of the viral particle, additional events lead to viral-host cell membrane fusion and release of the viral contents, allowing viral replication.
While SARS-CoV-2 requires BSL-3 facilities for live virus work, pseudotyped partices (PP) that incorporate SARS-CoV-2 spike proteins without replication elements could facilitate studies on viral entry mechanisms in a BSL-2 setting. This PP cell entry assay could also enable screening of small molecule compound libraries in BSL-2 setting to identify inhibitors of SARS-CoV-2 cell entry.
PROTOCOL TABLE (format as described by Inglese J, Shamu CE and Guy RK. 2007)
SEQUENCE No. (e.g., 1, 2, 3, etc.); […] (e.g., Cells, Incubation, Reagent, etc.); VALUE and DESCRIPTION.
1. Cells. Seed 1500 HEK293-ACE2 cells (Expi293F with stable expression of human ACE2) in 2 uL/well media (DMEM, 10% FBS, 1x L-glutamine, 1x Pen/Strep, 1 ug/ml puromycin) in white 1536-well assay plates (Greiner #782073).
2. Incubation. Incubate at 37C with 5% CO2 overnight (~16 h).
3. Compounds. Dispense 23 nL/well compounds in DMSO via pin transfer.
4. Incubation. Incubate for 1 hr at 37C 5% CO2.
5. Reagent. Dispense 2 uL/well of SARS-CoV-2-S pseudotyped particles. [a] PPs are produced with murine leukemia virus pseudotyping. [b] SARS-CoV-2-S is Wuhan-Hu-1 sequence (BEI #NR-52420) with C-terminal 19 amino acid truncation.
6. Centrifuge. […]
7. Incubation. Incubate at for 48 hr at 37C 5% CO2
8. Centrifuge. Remove supernatant with gentle centrifugation using a Blue Washer (BlueCat Bio).
9. Reagent. Dispense 4 uL/well of Bright-Glo Luciferase detection reagent (Promega #E2620).
10. Incubation. Incubate for 5 min at room temperature.
11. Detection. Read luminescence signal (Viewlux plate reader, PerkinElmer). Data was normalized with wells containing SARS-CoV-2-S PP as 100%, and wells containing bald PP (no fusion protein) as 0%.

Row | Compound | outcome | Potency | activity change, negative = inhibition
1 | CCOC(=O)c1ccc(N)cc1 | inactive |  | 
2 | CC(C)c1ccc2oc3nc(N)c(C(=O)O)cc3c(=O)c2c1 |  | inactive | 
3 | c1ccc(-c2nc[nH]c2-c2ccccc2)cc1 | inactive |  | 
4 | O=C(O)c1cc(=O)c2c(OCC(O)COc3cccc4oc(C(=O)O)cc(=O)c34)cccc2o1 |  | inactive | 
5 | O=C(NC(Cc1cc(=O)[nH]c2ccccc12)C(=O)O)c1ccc(Cl)cc1 (stereo not given) | inactive |  | 1.86%
6 | NS(=O)(=O)c1ccc(Cl)c(S(N)(=O)=O)c1 | inactive |  | 
7 | CO/N=C(/C(=O)N[C@@H]1C(=O)N2C(C(=O)[O-])=C(C[n+]3ccn4ncccc43)CS[C@H]12)c1nsc(N)n1 | inactive |  | 
8 | CCO[C@H](Cc1ccc(OCCc2ccc(OS(C)(=O)=O)cc2)cc1)C(=O)O | inactive |  | 
9 | O=C(O)/C=C\C(=O)O | inactive |  | 
10 | CC[N+](CC)(CCNC(=O)C(=O)NCC[N+](CC)(CC)Cc1ccccc1Cl)Cc1ccccc1Cl | inactive |  | 
11 | Nc1ccn([C@@H]2CS[C@H](CO)O2)c(=O)n1 | inactive |  | -19.3% [at 114 µM]
12 | O=C(O)c1cc(O)c(O)c(O)c1 | inactive |  | 
13 | CC(=O)N(CC(O)CO)c1c(I)c(C(=O)NCCO)c(I)c(C(=O)NCC(O)CO)c1I (stereo not given) |  |  | -15%
14 | CC1(C)O[C@@H]2C[C@H]3[C@@H]4C[C@H](F)C5=CC(=O)C=C[C@]5(C)[C@@]4(F)[C@@H](O)C[C@]3(C)[C@]2(C(=O)CO)O1 | inactive |  | -12.3%
15 | Cn1nnc2c(C(N)=O)ncn2c1=O |  |  | -15.9% and -14.8%
16 | CC(=O)Nc1ccc(OC(=O)c2ccccc2OC(C)=O)cc1 |  |  | -2.29%
17 | CC(=O)O[C@@H]1C(=O)O[C@@H]2[C@H]1OC(=O)[C@@H]2OC(C)=O |  |  | -38.2%

Row | Compound | outcome | Potency | activity change, negative = inhibition
18 | COC(=O)CCCCC(CCSS/C(CCO)=C(\C)N(C=O)Cc1cnc(C)nc1N)SC(C)=O (stereo not given) | inactive |  | 
19 | CC[C@H](C)C(=O)O[C@H]1C[C@H](O)C=C2C=C[C@H](C)[C@H](CC[C@@H](O)C[C@@H](O)CC(=O)O)[C@H]21 | inactive |  | -12.2%
20 | O=C(OCC1(COC(=O)c2cccnc2)CCCC(COC(=O)c2cccnc2)(COC(=O)c2cccnc2)C1O)c1cccnc1 |  |  | -30.1%
21 | CCc1cccc(CC)c1NC(=O)CN(CC(=O)O)CC(=O)O | inactive |  | 
22 | O=C(CCOCCOCCOCCOCCC(=O)Nc1c(I)cc(I)c(C(=O)O)c1I)Nc1c(I)cc(I)c(C(=O)O)c1I | inactive |  | 
23 | COc1cc(NS(=O)(=O)c2ccc(N)cc2)nc(C)n1 | inactive |  | 
24 | CCOP(=S)(OCC)Oc1ccc2c(C)c(Cl)c(=O)oc2c1 |  |  | 69.2%
25 | COc1cc(C(=O)NS(=O)(=O)c2ccccc2C)ccc1Cc1cn(C)c2ccc(NC(=O)OC3CCCC3)cc12 |  | inactive | 
26 | CC(=O)OCC(=O)[C@@]1(OC(C)=O)[C@@H](C)C[C@H]2[C@@H]3C[C@H](F)C4=CC(=O)C=C[C@]4(C)[C@@]3(F)[C@@H](O)C[C@@]21C | inactive |  | 
27 | Cc1c(F)c(N2CCNC(C)C2)cc2c1c(=O)c(C(=O)O)cn2C1CC1 (stereo not given) |  |  | -25.6%
28 | CCOC(=O)C1=C[C@@H](OC(CC)CC)[C@H](NC(C)=O)[C@@H](N)C1 | inactive |  | -2%
29 | CN1C(=O)COc2c(C(=O)NC3CN4CCC3CC4)cc(Cl)cc21 (stereo not given) |  |  | -14.3%
30 | NS(=O)(=O)c1cc(Cl)c(Cl)c(S(N)(=O)=O)c1 |  |  | -0.105%
31 | C[N+]1(C)[C@@H]2CC(OC(=O)[C@H](CO)c3ccccc3)C[C@H]1[C@@H]1O[C@@H]12 (stereo not given in full) |  | inactive | 
32 | CCOC(=O)CC(SP(=S)(OC)OC)C(=O)OCC (stereo not given) |  |  | 2.11%
33 | CN1C[C@@H]2C[C@H]1CN2c1cc2c(cc1F)c(=O)c(C(=O)O)cn2C1CC1 |  |  | -27.1% [at 27.1 µM]

Same assay, conditions: SARS-CoV-2 pseudovirus cell entry assay, luminescence; at 27.1 µM (top of the series)

Row | Compound | activity change, negative = inhibition
34 | CC(=O)NCCCS(=O)(=O)O | 1.79%

Same assay, conditions: SARS-CoV-2 pseudovirus cell entry assay, luminescence; at 57.1 µM (top of the series)

Row | Compound | activity change, negative = inhibition
35 | CC(=O)NCCCS(=O)(=O)O | -6.89%
